Shown are actives, neighbours in structure and some others; about 2.5% of the full set was active somewhere.
MEKK3 PB1 HTS = modulators (inhibitors or enhancers) of MEK5 binding to human MEKK3 PB1 domain; bead-based flow cytometry, Alexa488-MEK5 binding to MEKK3; actives lie on both sides; 0 = blocked by unlabeled MEK5, 100 = vehicle; binding response (% of control), % at 10 µM; actives 1.4% (n = 290,000);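 active = binding response more than 3 SD above or below the average of its plate-row segment, actives on both sides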;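 also: Alexa488 bead fluorescence after subtracting the streptavidin-only scavenger bead signal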
MEKK2 mut-MEK5 = signal of MEK5 binding to mutant human MEKK2 PB1 domain; percent response, % at 10 µM; actives 0.35% (n = 290,000); bead flow cytometry, Alexa488-MEK5 binding to MEKK2 mutant; in the data active = percent response above about 24%, passing the limit was not always enough
MEKK2wt PB1 HTS = raises or lowers MEK5 binding to wildtype human MEKK2 PB1 domain. actives 1.1% (n = 290,000). binding response (% of control), % at 10 µM. bead flow cytometry, Alexa488-MEK5 binding to MEKK2 WT; actives lie on both sides. AID 1531. Q9Y2U5; in the data active = binding response below about 67% or above about 130%
GRK2 inh = inhibitors of human GRK2 displacing RNA aptamer. actives 0.59% (n = 330,000). inhibition of aptamer binding, % at 10 µM. bead flow cytometry, FAM-aptamer displacement from GRK2;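 active = inhibition of aptamer binding above 40%, roughly 3 SD of noise, on plates passing a quality check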;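 also: median bead fluorescence of bound FAM aptamer so fluorescent compounds give negative values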
Target sequence (P25098 whole entry, looked up): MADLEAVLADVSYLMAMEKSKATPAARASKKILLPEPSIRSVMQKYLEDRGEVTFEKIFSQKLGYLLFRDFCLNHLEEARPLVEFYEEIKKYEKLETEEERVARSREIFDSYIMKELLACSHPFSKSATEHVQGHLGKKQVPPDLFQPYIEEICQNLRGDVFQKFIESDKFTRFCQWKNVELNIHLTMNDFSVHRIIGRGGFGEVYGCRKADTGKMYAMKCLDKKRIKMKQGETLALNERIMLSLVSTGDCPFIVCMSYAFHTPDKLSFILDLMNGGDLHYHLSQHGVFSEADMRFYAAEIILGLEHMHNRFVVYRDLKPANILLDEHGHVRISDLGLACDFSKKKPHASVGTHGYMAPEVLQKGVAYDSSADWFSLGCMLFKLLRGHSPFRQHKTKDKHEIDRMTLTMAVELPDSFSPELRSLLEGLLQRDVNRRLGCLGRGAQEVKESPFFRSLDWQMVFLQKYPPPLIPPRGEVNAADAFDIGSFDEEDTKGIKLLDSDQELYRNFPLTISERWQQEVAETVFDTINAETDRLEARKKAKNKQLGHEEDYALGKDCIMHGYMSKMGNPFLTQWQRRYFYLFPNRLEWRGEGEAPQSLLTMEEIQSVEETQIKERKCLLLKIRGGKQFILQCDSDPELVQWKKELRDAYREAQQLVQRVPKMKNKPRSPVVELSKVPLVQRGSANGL
MEKK2wt confirm = raises or lowers MEK5 binding to wildtype human MEKK2, retest; shares compounds with MEKK3 PB1 HTS; bead flow cytometry, Alexa488-MEK5 binding to MEKK2 WT; actives lie on both sides; binding response (% of control), % at 10 µM; actives 2.4% (n = 5,900); AID 1892; in the data active = binding response below about 16% or above about 210%; inactive = in between
MEKK2mut confirm = signal of MEK5 binding to mutant human MEKK2, retest; shares compounds with MEKK3 PB1 HTS; bead flow cytometry, Alexa488-MEK5 binding to MEKK2 mutant; percent response, % at 10 µM; actives 2% (n = 5,900); in the data active = percent response mostly above about 71%, no sharp cut-off; inactive = mostly below about 38%;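 also: higher means compound restores mutant binding toward wildtype level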
MEKK3-MEK5 inh = confirmation of inhibitors of MEK5 binding to human MEKK3; shares compounds with MEKK3 PB1 HTS; binding response (% of control), % at 10 µM; bead flow cytometry, Alexa488-MEK5 binding to MEKK3; active compounds read low; AID 1894; actives 1.8% (n = 5,900);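 active = binding response below 72% of control, or above a set upper limit, though filed actives all read lower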;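 also: 100% = DMSO only wells and 0% = binding blocked by excess unlabeled MEK5; lower values mean stronger disruption of MEK5 binding to MEKK3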
* = called active by the depositor; . = no result given; [ ] = another dose, or the depositor's remark.

SMILES | MEKK3 PB1 HTS | MEKK2 mut-MEK5 | MEKK2wt PB1 HTS | GRK2 inh | MEKK2wt confirm | MEKK2mut confirm | MEKK3-MEK5 inh
O=C(O)CCCC(=O)Nc1ccc(Oc2ncnc3cc(Cl)ccc23)nc1 | 128.0* | 26.0 | 128.0 | 1.0 | 98.0 | -1.0 | 99.0
COc1cccc(-c2nc(CS(=O)(=O)CC(=O)N3CCc4ccccc4C3)c(C)o2)c1 | 1.0*[inhibitor] | -19.0 | -3.0*[inhibitor] | 0.0 | 101.0 | 1.0 | 103.0
O=C(Nc1ccccc1F)C(=O)c1cn(CC(=O)N2CCCCC2)c2ccccc12 | 44.0*[inhibitor] | -16.0 | 48.0 | 0.0 | 99.0 | 1.0 | 102.0
CCN1C(=O)/C(=c2\sc3nc(=O)c(Cc4ccccc4)nn3c2=O)c2ccccc21 | 123.0 | 26.0 | 109.0 | 0.0 | . | . | .
COc1ccc(C(C)=O)cc1COC(=O)CCNS(=O)(=O)c1ccc(C)c(C)c1 | . | . | . | 1.0 | . | . | .
O=C(NC(=S)Nc1ccc(CN2CCOCC2)cc1)c1cccc([N+](=O)[O-])c1 | 145.0* | -1.0 | 105.0 | 7.0 | 106.0 | 2.0 | 105.0
CCCCN(C)CCNC(=O)c1ccc(Cn2c(=S)[nH]c3ccc(Br)cc3c2=O)cc1 | 108.0 | 34.0 | 171.0* | 0.0 | 191.0 | 55.0 | 114.0
COc1ccccc1OCC(=O)Nc1cc(C(F)(F)F)ccc1-n1cncn1 | . | . | . | 2.0 | . | . | .
C=C(C)C(=O)Nc1nnc(-c2ccccc2C)s1 | 74.0*[inhibitor] | -9.0 | 66.0 | . | 103.0 | 4.0 | 102.0
CCOC(=O)[C@H]1[C@H]2COc3cc(OC)ccc3[C@@H]2N2C(=O)c3c(C)cc(C)cc3NC(=O)[C@@]12C | . | . | . | 0.0 | . | . | .
CCCCOc1ccc(S(=O)(=O)Nc2cccnc2)cc1 | 1.0*[inhibitor] | -23.0 | -8.0*[inhibitor] | 0.0 | 100.0 | -3.0 | 99.0
CC1(C)CC(=O)C(C=Nc2cccnc2)=C(O)C1 | 90.0 | -7.0 | 90.0 | 2.0 | . | . | .
Cc1ccc2c(c1)c1nc3ccccc3nc1n2C | 104.0 | 8.0 | 101.0 | 6.0 | . | . | .
CN(C)S(=O)(=O)c1cccc(NC(=O)c2cc(-c3cccs3)nn2-c2ccccc2)c1 | 142.0* | 0.0 | 108.0 | 0.0 | 98.0 | -1.0 | 106.0
COc1ccc(OC)c(C2C=C(c3ccc(C)c(C)c3)Nc3nnnn32)c1 (stereo not given) | 1.0*[inhibitor] | -47.0 | 0.0*[inhibitor] | 3.0 | 96.0 | 1.0 | 104.0
Cc1cc(C)c(S(=O)(=O)c2ccccc2C(=O)O)c(C)c1 | 126.0* | 6.0 | 124.0 | 3.0 | 101.0 | 9.0 | 104.0
CCCCCn1c(CN2CCN(C)CC2)nc2c1c(=O)n(C)c(=O)n2C | . | . | . | 3.0 | . | . | .
NS(=O)(=O)c1ccc(NC(=O)CN2CCN(Cc3ccccc3)CC2)cc1 | 101.0 | 6.0 | 109.0 | 2.0 | . | . | .
Cc1nn(Cc2ccccc2)c(Cl)c1/C=N/NC(=O)c1cccnc1 | 100.0 | -1.0 | 100.0 | 0.0 | . | . | .
Cc1cccc(-n2[nH]c(C)c(C=Nc3ccc4[nH]c(=O)[nH]c4c3)c2=O)c1 | 129.0* | 0.0 | 107.0 | 5.0 | 123.0 | 11.0 | 104.0
O=C(N/N=C/c1ccc([N+](=O)[O-])o1)c1cc2ccccc2o1 | 100.0 | 0.0 | 98.0 | 12.0 | . | . | .
O=C(CSc1nc2ccccc2c(=O)n1-c1ccccc1)N/N=C/C=C/c1ccccc1[N+](=O)[O-] | 100.0 | 0.0 | 98.0 | 0.0 | . | . | .
N=c1c2c(-c3ccccc3)c(-c3ccccc3)n(Cc3ccco3)c2ncn1Cc1ccccc1 | 110.0 | 17.0 | 156.0* | 0.0 | 162.0 | 40.0 | 105.0
COc1ccc(P(=O)(COc2ccc([N+](=O)[O-])cc2)c2ccc(OC)cc2)cc1 | 66.0*[inhibitor] | -1.0 | 101.0 | 3.0 | 94.0 | -3.0 | 94.0
O=C(CNC(=S)NC(=O)c1ccc(F)cc1)c1ccccc1 | 136.0* | 2.0 | 107.0 | 2.0 | 103.0 | -2.0 | 101.0
SMILES | MEKK3 PB1 HTS | MEKK2 mut-MEK5 | MEKK2wt PB1 HTS | GRK2 inh | MEKK2wt confirm | MEKK2mut confirm | MEKK3-MEK5 inh
CC(C)(C)c1ccc(S(=O)(=O)N2CCNC(=O)C2)cc1 | . | . | . | 1.0 | . | . | .
Cc1ccc2nc(-c3ccc(NC(=O)CN4CCN(c5ccccn5)CC4)cc3)sc2c1 | 130.0* | 27.0 | 121.0 | 0.0 | 96.0 | -2.0 | 103.0
CCOC(=O)CNC(=O)C1Cc2ccccc2CN1S(=O)(=O)c1cccs1 (stereo not given) | 102.0 | 6.0 | 100.0 | 0.0 | . | . | .
COc1ccc(C2C(C(=O)Nc3cc(C)on3)c3ccccc3C(=O)N2C)cc1OC (stereo not given) | 0.0*[inhibitor] | -15.0 | 0.0*[inhibitor] | 2.0 | 104.0 | -1.0 | 103.0
COc1ccc(S(=O)(=O)N(Cc2ccc(OC)c(OC)c2)Cc2ccco2)cc1 | 93.0 | -4.0 | 96.0 | 0.0 | . | . | .
COc1ccc(O[C@H]2C=C[C@@H](c3ccccc3)O[C@@H]2CO/N=C(\C)CCN2CCCCc3nc(C)c(C)cc32)cc1 | 94.0 | -3.0 | 100.0 | . | . | . | .
COc1cccc(NC(=O)COC(=O)c2c(C)nn(-c3ccccc3)c2C)c1 | . | . | . | 0.0 | . | . | .
CCN(CC)c1ccc(CNc2ccc3c(c2)ncn3C(C)(C)C)cc1 | 110.0 | 16.0 | 135.0* | 0.0 | 134.0 | 16.0 | 105.0
COc1cc2c(cc1OC)/C(=C/C(=O)N1CCOCC1)NC(C)(C)C2 | 103.0 | 8.0 | 105.0 | 1.0 | . | . | .
CCN(CC)c1ccc(/C=C(/C#N)c2nc3ccc(C)cc3[nH]2)c(OC(C)C)c1 | 115.0 | 95.0* | 78.0 | 0.0 | 91.0 | -18.0 | 89.0
O=C(/C=C/c1c[nH]c2ccccc12)c1ccccc1 | 136.0* | 0.0 | 103.0 | 4.0 | 106.0 | 0.0 | 106.0
N=c1c2c(-c3ccccc3)c(-c3ccccc3)n(Cc3ccco3)c2ncn1CCCn1ccnc1 | 103.0 | 2.0 | 111.0 | 1.0 | . | . | .
C=CCSC1=C(C#N)C(c2ccccc2OC)CC(=O)N1 (stereo not given) | 110.0 | 7.0 | 106.0 | 1.0 | . | . | .
Cc1cc(C)c(S(=O)(=O)N2CCCC(C(=O)NCc3ccccn3)C2)c(C)c1 (stereo not given) | 100.0 | -2.0 | 98.0 | 5.0 | . | . | .
COC(=O)c1ccccc1NC(=S)N1CCN(c2ccccc2)CC1 | 108.0 | 8.0 | 104.0 | 3.0 | . | . | .
O=C(c1sc2cccc(Cl)c2c1Cl)N1CCN(CCc2ccccn2)CC1 | 100.0 | 7.0 | 102.0 | 1.0 | . | . | .
COc1ccc(CNC(=O)CSc2nc3cccnc3s2)cc1 | 98.0 | 3.0 | 98.0 | 3.0 | . | . | .
O=C(N/N=C/c1ccnc2ccccc12)c1ccccc1O | 100.0 | 2.0 | 100.0 | 1.0 | . | . | .
CCOC(=O)CSCC(=O)N1N=C(c2cccs2)CC1c1ccc(F)cc1 (stereo not given) | 107.0 | 7.0 | 109.0 | 1.0 | . | . | .
CC(=O)N1CC(=O)N(Cc2ccccc2)/C(=C/c2ccccc2)C1=O | 132.0* | 4.0 | 118.0 | 1.0 | 97.0 | -4.0 | 100.0
O=C(Cn1nc(CNc2ccc(Cl)cc2)[n+]2c1CCCCC2)c1ccccc1 | 114.0 | 39.0 | 130.0 | 0.0 | . | . | .
O=c1oc2ccc3ccccc3c2c2c1SC(C(F)(F)F)C2 (stereo not given) | 124.0* | 8.0 | 115.0 | 0.0 | 94.0 | -7.0 | 99.0
CCOC(=O)C1(Cc2cccc(F)c2)CCN(C(=O)COC)CC1 | 100.0 | -4.0 | 96.0 | 3.0 | . | . | .
